The record followed here is the antibiotic and cytotoxicity screens of Wong et al. (2023).

In all, about 39,000 compounds went through this assay and about 3,300 (8.5%) were called active. This is one part of a sample in which actives are shown more often than they occur.

The test system of this assay is HepG2. The assay can be described thus: cytotoxicity call (relative viability < 0.9). To be noted: 10 µM.
`C=CCCCCCCCCC(=O)Nc1ccccc1C`: the cytotoxicity call was “inactive”. With `CC(C)CC#Cc1ccc2c(c1)O[C@@H](CN(C)CC1CCOCC1)[C@@H](C)CN([C@H](C)CO)S2(=O)=O`, the cytotoxicity call was “inactive”. For `O=C1C(O)=C(O)C(=O)C(O)=C1O` the value was “active”. For `C=CCC[C@@H](Cc1ccc(F)cc1)C(=O)OC[C@@H](Cc1ccccc1)NC(=O)[C@H](CC=C)CC(=O)N[C@@H](CO)Cc1ccccc1`, the cytotoxicity call was “inactive”. For `C/N=C1/S[C@@H]2CS(=O)(=O)C[C@@H]2N1C` the value was “inactive”. With `O=C(CCCCCCC(=O)Nc1ccc([C@H]2O[C@@H](CSc3ccncc3)C[C@H](c3ccccc3)O2)cc1)NO` the entry was “inactive”. Regarding `CC(CCC(=O)O)C1CCC2C3C(O)CC4CC(O)CCC4(C)C3CC(O)C12C` (stereo unspecified), the cytotoxicity call was “inactive”. For `C[C@H](N)CCC(=O)NCS(=O)(=O)O` the value was “inactive”. Consider `NC(=O)CN1C(=O)C(=O)c2cc(Cl)ccc21`, for which the cytotoxicity call was “inactive”.

With `C[C@@H]1CN([C@H](C)CO)S(=O)(=O)c2ccc(-c3ccc(F)cc3)cc2O[C@@H]1CN(C)C(=O)C1CCOCC1`, the cytotoxicity call was “inactive”. For `CCC(C)C(=O)OC1CC(O)C=C2C=CC(C)C(CCC(O)CC(O)CC(=O)[O-])C21.[Na+]` (stereo unspecified) the value was “inactive”. For `O=C(NC1CC1)c1n[nH]c(=O)c2ccccc12` the value was “inactive”; for `COc1cccc(NC(=O)N2C[C@@H](O)COC[C@H]3O[C@H](CC(=O)NC4Cc5ccccc5C4)CC[C@@H]32)c1`, “inactive”; for `C[C@@H]1CCCCO[C@H](CN(C)Cc2ccccc2)[C@@H](C)CN([C@H](C)CO)C(=O)c2cc(NC(=O)c3ccccc3)ccc2O1`, “inactive”. `O=C(O)CNC(=O)C(=O)O`: the cytotoxicity call was “active”. With `C[C@@H]1CCCCO[C@@H](CN(C)C(=O)C2CCCCC2)[C@H](C)CN([C@@H](C)CO)C(=O)c2cc(NS(=O)(=O)c3ccc(F)cc3)ccc2O1` the entry was “inactive”; with `C[C@H](CO)N1C[C@H](C)[C@H](CN(C)Cc2ccc(-c3ccccc3)cc2)Oc2ccc(NS(=O)(=O)c3ccc(Cl)cc3)cc2C1=O`, “active”. For `COc1ccc([Si](C)(C)[C@H]2[C@H](CCn3cc([C@H](O)c4ccccc4)nn3)O[C@@]3(C(=O)N(Cc4ccc(N5C(=O)c6cccc7cccc5c67)cc4)c4ccccc43)[C@@H]2C)cc1` the value was “inactive”; for `C[C@@H]1CN([C@H](C)CO)C(=O)Cc2cc(NS(=O)(=O)c3ccccc3)ccc2O[C@H]1CN(C)Cc1ccc(C(=O)O)cc1`, “inactive”; for `COc1ccc(CN(C)C[C@H]2OCCCC[C@@H](C)Oc3ccc(NC(=O)C4CCCCC4)cc3C(=O)N([C@H](C)CO)C[C@H]2C)cc1`, “inactive”. `C[C@@H]1CN([C@H](C)CO)C(=O)c2cccc(NS(=O)(=O)c3ccc(F)cc3)c2O[C@H]1CN(C)C(=O)Nc1cccc2ccccc12`: the cytotoxicity call is “inactive”. For `C[N+](C)(C)CCCCNC(=O)[C@H]1C[C@H]2C(=O)N[C@@H](CCCC[N+](C)(C)C)C(=O)N2[C@H]1c1ccc(O)cc1` the value was “inactive”; for `C[C@@H]1CN([C@H](C)CO)C(=O)Cc2cc(NC(=O)Nc3ccc(C(F)(F)F)cc3)ccc2O[C@@H]1CN(C)Cc1ccc(C(F)(F)F)cc1`, “active”. For `C[C@@H]1CCCCO[C@H](CN(C)Cc2ccc3c(c2)OCO3)[C@H](C)CN([C@H](C)CO)C(=O)c2cc(NC(=O)C3CCCCC3)ccc2O1` the value was “active”; for `COc1ccc(S(=O)(=O)Nc2ccc3c(c2)C(=O)N([C@H](C)CO)C[C@H](C)[C@@H](CN(C)CC2CCCCC2)OCCCC[C@H](C)O3)cc1`, “inactive”; for `Cc1ccc(S(=O)(=O)N(C)C[C@H]2Oc3ccc(NS(=O)(=O)c4c(C)noc4C)cc3C(=O)N([C@@H](C)CO)C[C@H]2C)cc1`, “inactive”. For `COc1ccc(S(=O)(=O)N(C)C[C@@H]2OCCCC[C@H](C)Oc3ccc(NC(=O)Nc4ccc(C(F)(F)F)cc4)cc3C(=O)N([C@H](C)CO)C[C@H]2C)cc1` the value was “inactive”.

On to `O=C(C[C@@H]1CC[C@H]2[C@@H](COC[C@@H](O)CN2S(=O)(=O)c2cccc(Cl)c2)O1)N1CCOCC1`, for which the cytotoxicity call was “inactive”. For `C[C@@H]1CN([C@H](C)CO)C(=O)c2cc(NC(=O)Nc3ccc(C(F)(F)F)cc3)ccc2O[C@@H]1CN(C)C(=O)Nc1ccc2c(c1)OCO2` the value was “inactive”.

Regarding `COc1ccc(S(=O)(=O)Nc2ccc3c(c2)C(=O)N([C@H](C)CO)C[C@H](C)[C@H](CN(C)Cc2ccc(C(F)(F)F)cc2)OCCCC[C@@H](C)O3)cc1`, the cytotoxicity call is “active”.

Consider `C[C@@H]1CN([C@@H](C)CO)C(=O)c2cc(NC(=O)CCCN(C)C)ccc2O[C@H]1CN(C)Cc1ccc(Oc2ccccc2)cc1`, for which the cytotoxicity call is “inactive”. For `C[C@@H]1CN([C@@H](C)CO)C(=O)c2cc(NS(=O)(=O)c3ccccc3)ccc2O[C@@H](C)CCCCO[C@H]1CN(C)Cc1ccc(C(F)(F)F)cc1` the value was “inactive”; for `C[C@H]1CN([C@@H](C)CO)C(=O)c2cc(NS(=O)(=O)c3ccc(F)cc3)ccc2O[C@@H]1CN(C)Cc1ccc(Oc2ccccc2)cc1`, “inactive”. Consider `C[C@@H]1CN([C@@H](C)CO)C(=O)c2cccc(NC(=O)Nc3ccc(C(F)(F)F)cc3)c2O[C@@H]1CN(C)S(=O)(=O)c1ccc(F)cc1`, for which the cytotoxicity call was “inactive”. For `COc1ccc(CN(C)C[C@H]2Oc3c(NC(=O)Nc4ccc(C(F)(F)F)cc4)cccc3C(=O)N([C@@H](C)CO)C[C@H]2C)cc1` the value was “active”. `NCC[C@@H]1CC[C@@H](NC(=O)C2CC2)[C@H](CO)O1`: the cytotoxicity call was “inactive”.

Take `C[C@H]1CN([C@@H](C)CO)C(=O)c2cc(NC(=O)CCN3CCOCC3)ccc2O[C@@H]1CN(C)Cc1ccc(C(=O)O)cc1`: the cytotoxicity call was “inactive”. For `Cc1noc(C)c1NC(=O)Nc1ccc2c(c1)C(=O)N([C@@H](C)CO)C[C@H](C)[C@@H](CN(C)C(=O)C1CCCCC1)OCCCC[C@@H](C)O2` the value was “inactive”. With `COc1cccc(OC)c1C(=O)NC1C(=O)N2C1SC(C)(C)C2C(=O)[O-].[Na+]` (stereo unspecified) the entry was “inactive”; with `C[C@@H]1CN([C@@H](C)CO)C(=O)c2c(c3ccccc3n2C)-c2ccccc2CO[C@@H]1CN(C)C(=O)CCC(F)(F)F`, “inactive”; with `C[C@@H]1CCCCO[C@@H](CN(C)S(=O)(=O)c2cccs2)[C@@H](C)CN([C@@H](C)CO)C(=O)c2cc(NC(=O)Cc3ccccc3)ccc2O1`, “inactive”. With `COc1ccncc1-c1ccccc1CN(C(=O)c1ccc(-c2ccc(C#N)cc2)o1)c1ccc(N2CCNCC2)cc1` the entry was “active”.

On to `C/C=C/c1ccc2c(c1)O[C@H](CN(C)Cc1ccc(C(=O)O)cc1)[C@@H](C)CN([C@@H](C)CO)S2(=O)=O`, for which the cytotoxicity call is “inactive”.

With `Cc1ccc(S(=O)(=O)Nc2ccc3c(c2)C(=O)N([C@@H](C)CO)C[C@H](C)[C@H](CN(C)C(=O)Nc2c(C)noc2C)OCCCC[C@H](C)O3)cc1`, the cytotoxicity call was “inactive”. With `C[C@H](CO)N1C[C@H](C)[C@H](CN(C)CC2CCCCC2)OCCCC[C@H](C)Oc2ccc(NC(=O)Nc3cccc4ccccc34)cc2C1=O` the entry was “active”; with `C[C@@H]1CCCCO[C@H](CN(C)C(=O)Nc2ccc(C(F)(F)F)cc2)[C@@H](C)CN([C@@H](C)CO)C(=O)c2cc(NC(=O)Nc3cccc4ccccc34)ccc2O1`, “inactive”. With `COc1ccc(NC(=O)N(C)C[C@H]2OCCCC[C@H](C)Oc3ccc(NS(=O)(=O)c4ccc(C)cc4)cc3C(=O)N([C@H](C)CO)C[C@@H]2C)cc1` the entry was “inactive”; with `C[C@@H]1CCCCO[C@H](CN(C)Cc2ccc(C(F)(F)F)cc2)[C@H](C)CN([C@H](C)CO)C(=O)c2cc(NC(=O)c3ccccc3)ccc2O1`, “inactive”. With `C[C@H](CO)N1C[C@H](C)[C@H](CN(C)C(=O)Nc2ccc(C(F)(F)F)cc2)Oc2c(NC(=O)c3nc4ccccc4s3)cccc2C1=O` the entry was “inactive”; with `COCC#Cc1cnc2c(c1)C(=O)N([C@H](C)CO)C[C@@H](C)[C@H](CN(C)C(=O)c1cnccn1)O2`, “inactive”; with `C[C@H]1CN([C@@H](C)CO)C(=O)c2cccc(NS(C)(=O)=O)c2O[C@H]1CN(C)S(=O)(=O)c1cccs1`, “inactive”. Regarding `CC(C)CC#Cc1ccc2c(c1)O[C@@H](CN(C)C(=O)Cc1ccccn1)[C@@H](C)CN([C@@H](C)CO)S2(=O)=O`, the cytotoxicity call is “inactive”.

`C[C@@H]1COCCS(=O)(=O)N1C`: the cytotoxicity call is “inactive”. As to `C[C@H]1CN([C@@H](C)CO)C(=O)c2cc(NS(=O)(=O)c3ccc(F)cc3)ccc2O[C@@H]1CN(C)C(=O)Nc1ccc(C(F)(F)F)cc1`, the cytotoxicity call is “inactive”. Consider `Cc1cccc(/C=C2\CS/C(=C\c3cccc(C)c3)C2=O)c1`, for which the cytotoxicity call was “inactive”. For `C[C@@H]1CN([C@H](C)CO)C(=O)c2cc(NS(=O)(=O)c3cccs3)ccc2O[C@@H](C)CCCCO[C@H]1CN(C)C(=O)NC1CCCCC1` the value was “inactive”; for `CC(C)NC(=O)N(C)C[C@H]1OCCCC[C@@H](C)Oc2ccc(NC(=O)Nc3ccc(C(F)(F)F)cc3)cc2C(=O)N([C@@H](C)CO)C[C@H]1C`, “inactive”; for `CC1(C)S[C@H]2[C@@H](NC(=O)[C@@H](NC(=O)N3CCN(S(C)(=O)=O)C3=O)c3ccccc3)C(=O)N2[C@@H]1C(=O)O`, “inactive”. With `C[C@@H]1CN([C@@H](C)CO)C(=O)c2cc(NC(=O)CCN3CCOCC3)ccc2O[C@@H]1CN(C)Cc1ccc2c(c1)OCO2` the entry was “inactive”; with `C[C@H]1CCCCO[C@H](CN(C)S(=O)(=O)c2cn(C)cn2)[C@@H](C)CN([C@@H](C)CO)C(=O)c2cc(NC(=O)CCCN(C)C)ccc2O1`, “inactive”. With `C[C@@H]1CCCCO[C@H](CN(C)S(=O)(=O)c2ccccc2)[C@@H](C)CN([C@@H](C)CO)C(=O)c2cc(NS(C)(=O)=O)ccc2O1` the entry was “inactive”.
